Usually inhibition stands for the drop in the measured response relative to a control, in per cent.

Assay [1] concerns the target Serine/threonine-protein kinase pim-2 (Homo sapiens) (UniProt Q9P1W9). The conditions noted are these: at 1 µM.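 Note: each value is a mean of the inhibition measurements against the kinase.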
In assay [2] the target is Serine/threonine-protein kinase pim-3 (Homo sapiens) (UniProt Q86V86). The conditions noted are these: at 0.1 µM.
The target is the same in assay [3]. Particulars: at 1 µM.
The target in assay [4] is T1, MAP kinase-activated protein kinase 5 (Homo sapiens) (UniProt Q8IW41).
T1 sequence (whole entry): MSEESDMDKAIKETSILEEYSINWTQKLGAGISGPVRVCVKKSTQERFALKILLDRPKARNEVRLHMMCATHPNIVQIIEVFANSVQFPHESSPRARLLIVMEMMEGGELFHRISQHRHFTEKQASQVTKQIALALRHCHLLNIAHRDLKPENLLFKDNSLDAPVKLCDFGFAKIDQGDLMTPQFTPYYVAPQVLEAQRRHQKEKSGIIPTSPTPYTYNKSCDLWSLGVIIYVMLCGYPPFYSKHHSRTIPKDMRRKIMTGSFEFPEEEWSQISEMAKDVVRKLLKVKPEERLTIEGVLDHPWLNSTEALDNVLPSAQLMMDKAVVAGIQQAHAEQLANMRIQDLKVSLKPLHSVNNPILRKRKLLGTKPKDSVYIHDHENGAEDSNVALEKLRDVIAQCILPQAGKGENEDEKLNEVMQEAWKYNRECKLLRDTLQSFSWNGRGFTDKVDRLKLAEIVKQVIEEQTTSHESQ
Particulars: at 0.1 µM.

The target of assay [5] is T1, MAP kinase-activated protein kinase 5 (Homo sapiens). The conditions noted are these: at 1 µM.
Assay [6] concerns the target Serine/threonine-protein kinase SIK1 (Homo sapiens) (UniProt P57059). Particulars: at 0.1 µM.
For assay [7] the target is unchanged. Particulars: at 1 µM.
Assay [8] concerns the target Serine/threonine-protein kinase SIK2 (Homo sapiens) (UniProt Q9H0K1). The conditions noted are these: at 0.1 µM.
The target is the same in assay [9]. Particulars: at 1 µM.
In assay [10] the target is T2, Serine/threonine-protein kinase TBK1 (Homo sapiens) (UniProt Q9UHD2).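 Note: values are the mean TBK1 inhibition, taken from the GSK PKIS screening data.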
T2 sequence (whole entry): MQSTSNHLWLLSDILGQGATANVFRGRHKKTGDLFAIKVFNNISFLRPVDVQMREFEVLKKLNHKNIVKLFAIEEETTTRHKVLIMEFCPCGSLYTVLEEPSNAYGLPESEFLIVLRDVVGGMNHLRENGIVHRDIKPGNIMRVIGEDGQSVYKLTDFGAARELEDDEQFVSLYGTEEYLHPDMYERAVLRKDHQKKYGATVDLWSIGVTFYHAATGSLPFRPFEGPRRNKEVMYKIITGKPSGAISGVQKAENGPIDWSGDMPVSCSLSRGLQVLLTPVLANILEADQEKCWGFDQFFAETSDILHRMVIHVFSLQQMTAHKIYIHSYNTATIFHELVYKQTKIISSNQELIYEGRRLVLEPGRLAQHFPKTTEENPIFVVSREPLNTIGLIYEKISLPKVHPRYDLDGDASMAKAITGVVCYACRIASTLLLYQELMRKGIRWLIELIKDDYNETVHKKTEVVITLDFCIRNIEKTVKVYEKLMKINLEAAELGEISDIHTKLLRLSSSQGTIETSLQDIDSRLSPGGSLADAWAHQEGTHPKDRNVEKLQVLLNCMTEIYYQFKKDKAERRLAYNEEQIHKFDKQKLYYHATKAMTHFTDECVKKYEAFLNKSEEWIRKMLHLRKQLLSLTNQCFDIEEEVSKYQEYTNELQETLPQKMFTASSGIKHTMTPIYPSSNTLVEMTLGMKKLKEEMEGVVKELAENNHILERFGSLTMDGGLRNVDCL
The conditions noted are these: at 0.1 µM.

Serine/threonine-protein kinase SIK2 (Homo sapiens), sequence (Q9H0K1 whole entry, looked up): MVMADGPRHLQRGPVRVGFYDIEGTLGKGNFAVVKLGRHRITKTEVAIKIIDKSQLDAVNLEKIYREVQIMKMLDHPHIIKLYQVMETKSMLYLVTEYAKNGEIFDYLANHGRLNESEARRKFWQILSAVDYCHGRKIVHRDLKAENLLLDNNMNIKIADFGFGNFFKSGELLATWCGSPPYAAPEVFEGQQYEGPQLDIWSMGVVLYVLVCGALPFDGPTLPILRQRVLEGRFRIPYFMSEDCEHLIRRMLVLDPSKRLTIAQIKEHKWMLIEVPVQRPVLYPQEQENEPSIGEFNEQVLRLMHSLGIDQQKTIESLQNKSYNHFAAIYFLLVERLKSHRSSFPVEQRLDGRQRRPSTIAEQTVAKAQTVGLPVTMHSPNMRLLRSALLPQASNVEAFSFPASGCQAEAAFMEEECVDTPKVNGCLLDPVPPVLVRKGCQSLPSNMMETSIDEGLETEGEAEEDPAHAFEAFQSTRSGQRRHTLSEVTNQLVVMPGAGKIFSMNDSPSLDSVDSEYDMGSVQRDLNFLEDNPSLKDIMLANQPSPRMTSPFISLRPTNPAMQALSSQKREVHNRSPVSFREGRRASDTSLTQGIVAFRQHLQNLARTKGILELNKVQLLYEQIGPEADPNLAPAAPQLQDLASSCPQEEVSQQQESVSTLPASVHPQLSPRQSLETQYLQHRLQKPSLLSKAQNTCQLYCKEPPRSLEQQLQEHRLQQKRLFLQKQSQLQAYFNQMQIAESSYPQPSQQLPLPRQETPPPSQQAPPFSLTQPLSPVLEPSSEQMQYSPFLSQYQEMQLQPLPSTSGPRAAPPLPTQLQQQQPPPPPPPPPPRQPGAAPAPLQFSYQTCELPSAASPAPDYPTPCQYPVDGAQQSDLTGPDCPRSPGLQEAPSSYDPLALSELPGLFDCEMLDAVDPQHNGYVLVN
Serine/threonine-protein kinase SIK1 (Homo sapiens), sequence (P57059 whole entry): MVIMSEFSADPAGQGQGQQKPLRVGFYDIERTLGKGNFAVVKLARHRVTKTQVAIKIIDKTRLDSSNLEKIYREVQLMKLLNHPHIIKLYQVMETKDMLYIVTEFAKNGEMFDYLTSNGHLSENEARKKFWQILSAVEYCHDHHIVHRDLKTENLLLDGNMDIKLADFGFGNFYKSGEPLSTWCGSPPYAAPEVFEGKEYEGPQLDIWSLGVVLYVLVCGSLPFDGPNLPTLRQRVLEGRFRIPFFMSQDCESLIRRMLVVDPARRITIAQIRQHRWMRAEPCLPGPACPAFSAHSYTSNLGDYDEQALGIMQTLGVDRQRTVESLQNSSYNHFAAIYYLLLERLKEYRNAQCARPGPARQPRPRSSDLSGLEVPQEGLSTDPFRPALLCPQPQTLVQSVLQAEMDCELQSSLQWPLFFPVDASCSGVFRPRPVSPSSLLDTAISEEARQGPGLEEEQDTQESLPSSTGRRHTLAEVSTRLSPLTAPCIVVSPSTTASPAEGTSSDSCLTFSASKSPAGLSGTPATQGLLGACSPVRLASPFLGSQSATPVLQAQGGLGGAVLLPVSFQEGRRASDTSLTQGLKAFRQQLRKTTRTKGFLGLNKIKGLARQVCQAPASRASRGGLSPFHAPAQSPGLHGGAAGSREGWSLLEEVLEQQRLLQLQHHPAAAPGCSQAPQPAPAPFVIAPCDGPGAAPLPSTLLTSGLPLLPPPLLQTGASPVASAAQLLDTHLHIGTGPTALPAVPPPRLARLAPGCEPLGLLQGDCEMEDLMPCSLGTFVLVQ
Serine/threonine-protein kinase pim-2 (Homo sapiens), sequence (Q9P1W9 whole entry, looked up): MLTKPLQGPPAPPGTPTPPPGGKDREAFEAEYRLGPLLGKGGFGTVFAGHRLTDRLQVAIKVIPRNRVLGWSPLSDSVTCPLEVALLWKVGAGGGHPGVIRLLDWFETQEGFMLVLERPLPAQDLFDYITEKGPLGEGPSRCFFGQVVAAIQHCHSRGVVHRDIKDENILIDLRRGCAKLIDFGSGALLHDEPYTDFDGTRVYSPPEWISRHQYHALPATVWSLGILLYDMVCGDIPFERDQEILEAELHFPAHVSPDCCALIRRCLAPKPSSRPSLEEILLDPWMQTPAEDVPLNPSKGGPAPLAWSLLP

Take `O=C1NC(=O)C(N2CCc3ccccc32)=C1c1ccc(Cl)cc1`: the inhibition in [1] was 0.77%; in assay [2], -1.28%; in assay [3] it was -2.25%; in assay [4], 1.12%; in assay [5], 0.55%; in [6], 5.76%. In addition, the inhibition in [7] was determined as 7.18%; in assay [8], 1.33%; in assay [9], 5.15%; in assay [10], 3.01%.

Take `COc1ccc(-c2nn3ncccc3c2-c2ccnc(Nc3ccc(Cl)c(C(F)(F)F)c3)n2)cc1`: the inhibition in assay [1] is 0.14%; in assay [2] it was 1.02%; in assay [3], 2.53%; in assay [4], 1.42%; in assay [5] it was 1.91%; in [6] it was 2.76%. For the same molecule, the inhibition in [7] worked out at 5.43%; in assay [8] it was 5.44%; in assay [9], 1.72%; in assay [10], 0.22%.

For the molecule `O=C1NC(=O)C(c2ccccc2Cl)=C1Nc1cccc(O)c1`, the inhibition is 0.28% in [1]; -0.32% in assay [2]; -0.95% in assay [3]; 0.71% in [4]; 0.06% in [5]; 1.46% in [6]. Moreover, the inhibition in [7] stood at 5.5%; in assay [8], 8.17%; in assay [9], 10.7%; in assay [10] it was 2.04%.

Take `NC(=O)c1cccc(Nc2nccc(Nc3cccc4[nH]ncc34)n2)c1`: the inhibition in assay [1] is 1.09%; in [2], -0.77%; in [3], 3.49%; in assay [4] it was -1.41%; in assay [5], -1%; in assay [6] it was 14.8%. Moreover, the inhibition was 68.5% in assay [7], -4.28% in [8], 32.5% in assay [9] and 0.88% in [10].

For the molecule `COC(=O)Nc1nc2cc(Oc3ccc(NC(=O)Nc4cccc(C(=O)O)c4)cc3)ccc2[nH]1`, the inhibition in assay [1] is -2.76%; in [2], 1.29%; in assay [3], 3.84%; in assay [4], 0.42%; in assay [5], 1%; in assay [6], 3.75%. The inhibition in assay [7] is 1.25%; in [8], -0.04%; in [9] it was 2.04%; in [10], 0.81%.

For `CS(=O)(=O)CCNCc1ccc(-c2ccc3ncnc(Nc4ccc(OCc5cccc(F)c5)c(C(F)(F)F)c4)c3c2)o1`, the inhibition was determined as 0.66% in [1]; 0.74% in [2]; 0.16% in assay [3]; 1.63% in assay [4]; 2.16% in assay [5]; 0.39% in assay [6]. The inhibition in [7] was determined as 9.67%; in [8] it was 2.19%; in [9] it was 10.8%; in assay [10] it was 1.68%.

With `CNC(=O)c1cncc(/C=C/c2c(Cl)cccc2Cl)c1`, the inhibition was -0.92% in assay [1]; 1.26% in assay [2]; 7.42% in assay [3]; 1.11% in [4]; 1.46% in assay [5]; 11.9% in [6]. Further, the inhibition in assay [7] was 50.9%; in assay [8], 2.71%; in assay [9] it was 17.3%; in [10], 2.82%.

Turning to `CS(=O)(=O)CCN(CC#N)Cc1ccc(-c2ccc3ncnc(Nc4ccc(OCc5cccc(F)c5)c(Cl)c4)c3c2)o1`, the inhibition in assay [1] was -3.72%; in assay [2], -0.61%; in assay [3], -0.3%; in [4], 0.76%; in assay [5] it was 1.23%; in assay [6] it was 4.78%. The inhibition in assay [7] was determined as 9.27%; in assay [8], 1.11%; in assay [9], 0.48%; in [10] it was 0.72%.

`Cc1cccc(-c2n[nH]cc2-c2ccc3ncccc3n2)n1`: the inhibition was -0.16% in [1]; -1.47% in [2]; -1.14% in [3]; 0.08% in assay [4]; 0.05% in [5]; -0.73% in assay [6]. The inhibition in assay [7] was 3.97%; in [8], 3.18%; in [9] it was 13.8%; in assay [10], -2.48%.

As for `COc1ccc(-c2ccncc2)cc1C(N)=O`, the inhibition was -0.52% in assay [1]; -0.49% in [2]; 3.33% in assay [3]; 1.23% in assay [4]; 1.1% in [5]; 3.59% in [6]. Further, the inhibition in [7] was determined as 9.53%; in [8] it was 3.27%; in [9], 4.53%; in assay [10], 2.55%.

Consider `CCCN1CCC=C(c2ccc(Nc3nc(Nc4ccccc4C(N)=O)c4cc[nH]c4n3)c(C)c2)C1`, for which the inhibition in assay [1] is 4.08%; in assay [2] it was 2.03%; in [3] it was 12.5%; in assay [4], 1.79%; in [5] it was 5.7%; in assay [6] it was 5.62%. The inhibition in assay [7] was 9.29%; in [8] it was 2.87%; in [9], 8.52%; in [10], 3.95%.

On to `CN(C)c1cc2c(Nc3ccc4nc(Cc5ccccc5)[nH]c4c3)ncnc2cn1`, for which the inhibition was found to be 0.97% in [1]; 2.51% in assay [3]; 1.83% in assay [4]; 2.12% in assay [5]; 5.71% in assay [6]; 10.2% in assay [7]. Moreover, the results for the inhibition in assay [8], in assay [9] and in assay [10] were 8.08%, 7.99% and 2.69%, respectively.

As to `O=C1NC(=O)C(c2ccc(Cl)cc2)=C1Nc1ccc(Cl)c(C(=O)O)c1`, the inhibition in [1] was 0.1%; in assay [2] it was 0.19%; in [3], -0.33%; in [4] it was -0.91%; in [5] it was -0.59%; in [6] it was -6.41%. For the same molecule, the inhibition in assay [7] is -4.82%; in [8], -6%; in assay [9], -3.21%; in [10], -0.72%.

Take `CCn1c(-c2nonc2N)nc2c(C#CC(C)(C)O)nc(CN3CCCC3)cc21`: the inhibition was 1.6% in assay [1]; -0.35% in assay [2]; 0.7% in [3]; -0.65% in [4]; -1.46% in assay [5]; -1.04% in [6]. The inhibition was 0.38% in [7], -6.78% in [8], -1.41% in assay [9] and 1.77% in assay [10].

For the molecule `Nc1ncnc2occ(-c3ccc(NC(=O)Nc4cccc(C(F)(F)F)c4)cc3)c12`, the inhibition was 0.72% in assay [1]; 0.78% in [2]; 0.9% in [3]; 1.67% in assay [4]; 1.36% in [5]; -0.49% in assay [6]. The inhibition turned out to be 9.69% in assay [7], 4.8% in assay [8], 3.6% in assay [9] and 3.95% in [10].

Consider `CC1=C(C(=O)Nc2ccc3[nH]ncc3c2)C(c2ccc3ccccc3c2)CC(=O)N1` (centres undefined), for which the inhibition was 0.77% in assay [1]; -0.19% in assay [2]; 0.74% in [3]; 0.65% in assay [4]; 1.3% in assay [5]; 4.02% in assay [6]. In addition, the inhibition is 1.28% in [7], 5.77% in assay [8], 4.09% in [9] and -1.92% in assay [10].

For the molecule `COc1cc(C)c(NC(=O)CN(C)C)cc1Nc1nc(Nc2cccc(F)c2C(N)=O)c2cc[nH]c2n1`, the inhibition came to 2.33% in [1]; 0.35% in [2]; 16.3% in assay [3]; 0.4% in [4]; 1.56% in assay [5]; 1.57% in assay [6]. The inhibition in assay [7] is 5.28%; in assay [8] it was 0.18%; in assay [9], -4.44%; in assay [10], 1.95%.

Values taken from ChEMBL document CHEMBL1961873, “Compounds: GSK PKIS; Assays: Nanosyn kinase panel” (2012).
